Reference: PubChem BioAssay (NCI)
Where “and” joins values, the source holds several entries; their conditions need not be identical. Equal values may be shown once. Compounds without any hit were thinned out: in the full panel of roughly 83,000, 20% have a hit.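 Single-dose data. Exposure time 48 hours. Values below 10 considered active.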 Unmarked numbers belong to inactive results. Calls of active or inactive are those of the source.

Test system: HCT-116 colon
Assay: NCI-60 one-dose screen, 48 h (100 = growth as untreated, 0 = no growth, -100 = all killed)
Details: 10 µM
Protocol: Growth inhibition of the HCT-116 human tumor cell line is measured as a screen for anti-cancer activity. Cells are grown in 96 well plates and exposed to the test compound for 48 hours. Compounds are tested at a single concentration, which is 10^-5 M for most compounds. The reported endpoint is percent growth (GI% or GIPRCNT), where numbers from 0 - 100% represent growth inhibition, and numbers from -100% - 0 represent cell death. For example, a value of 40 represents 60% growth inhibition. A value of 0 means no net growth occurred over the course of the experiment. A value of -40 indicates 40% of cells at the beginning of the experiment died by the end of the experiment. A value of -100 means all cells are dead at the end of the experiment.
NCI-60 Human Tumor Cell Lines Screen was performed using the standard one-dose NCI protocol, which is described in more detail at https://dtp.cancer.gov/discovery_development/nci-60/default.htm.
Compounds with GIPRCNT values below 10 were considered active. Activity score was based on GIPRCNT using the following formula: […]
Score is 0 for GIPRCNT values of 100 or above, 50 for GIPRCNT values of 0, and 100 for GIPRCNT values of -100.

SMILES | growth
O=C(O)CCCc1ccc(N(CCCl)CCCl)cc1 | 84.4% and 87%

Same assay, conditions: 10 µM unless noted

SMILES | growth
COc1ccn(C)c(=O)c1C#N | 97%
OCCNC1CCCCC1 | 94.3%
NC(=O)Oc1cc(OC(N)=O)cc(N(CCCl)CCCl)c1 | 61.9%
C/C(=N/OC(=O)N(C)C)c1ccc(Cl)c(Cl)c1 | 107%
[N-]=[N+]=CC(=O)CCC(=O)C=[N+]=[N-] | 102%
CCC(Br)(CC)C(=O)NC(N)=O | 93%
C/C(=C\c1ccn(-c2ccc(N)cc2F)n1)[C@@H]1C[C@@H]2O[C@]2(C)CCC[C@H](C)[C@H](O)[C@@H](C)C(=O)C(C)(C)[C@@H](O)CC(=O)O1 | 12.2%
COc1ccc(N)cc1OC | 103%
C=CC[PH+](c1ccccc1)c1ccccc1.C=CC[PH+](c1ccccc1)c1ccccc1.[Pt+2].[S-]c1ncccn1.[S-]c1ncccn1 | -43.8% (active)
O=C(Cc1ccccc1)c1ccccc1 | 101%
Cc1ccccc1-n1c(/C=C\c2ccccn2)nc2ccccc2c1=O | 44%
O=C1NC(=O)C(=Cc2ccccc2)C(=O)N1 | 94% and 102%
CC[C@H](C)[C@H](NC(=O)[C@H]1CCCCN1C)C(=O)N(C)[C@H](C[C@@H](OC(C)=O)c1cccc(C(=O)N[C@@H](Cc2ccccc2)C[C@H](C)C(=O)OC)n1)C(C)C | -5.08% (active)
O=C(NC1=NCC[Se]1)c1ccccc1O | 20.3%
CN(C)c1ccc(N)cc1 | 117% and 14.8%
C[C@]12CCc3sc(Nc4ccc(OC(F)(F)F)cc4)nc3C1=CC[C@@H]1[C@@H]2CC[C@]2(C)C(=O)CC[C@@H]12 | 7.77% (active)
N#CC(C#N)=Cc1cccc(F)c1 | 108%
N#CC(NC(=O)CCl)=C(Cl)Cl | -41.4% (active)
CC1(C)C=Cc2c(ccc3c2[N+]([O-])=C2C3=C[C@@]34NC(=O)[C@]5(CCCN5C3=O)C[C@@H]4C2(C)C)O1 | 17.4%
C[Se]/C=C1/C(=O)N(c2c(Cl)cccc2Cl)c2ccccc21 | 11.4%

SMILES | growth
CSc1cc(/C=C(\C)[C@@H]2C[C@@H]3O[C@]3(C)CCC[C@H](C)[C@H](O)[C@@H](C)C(=O)C(C)(C)[C@@H](O)CC(=O)O2)n(CCNC(=O)OC(C)(C)C)n1 | 26.7%
O=C(CCCN1CCC2(CC1)C(=O)NCN2c1ccccc1)c1ccc(F)cc1 | 73.9% and 19.7%
CCN(CC)CCn1c(=O)n(C)c2ccccc21 | 111%
CC1(C)N=C(N)N=C(N)N1c1ccc(CCC(=O)Nc2ccc(S(=O)(=O)F)cc2)cc1 | 12.3%
COc1ccc(N(CC(=O)NCCC[Te]c2ccccc2)C(=O)c2ccccc2)cc1 | 9.88% (active)
C[C@]12CC[C@H](O)C[C@@H]1CC[C@@H]1[C@@H]2CC[C@]2(C)OC(=O)CC[C@@H]12 | 88.6%
C[C@]12CCc3nc(-c4ccc(O)c(O)c4)sc3C1=CC[C@@H]1[C@@H]2CC[C@]2(C)C(=O)CC[C@@H]12 | 26%
Oc1cc(N2CC2)c(O)cc1N1CC1 | 6.02% (active)
O=C(O)C(Br)CBr (stereo unspecified) | 94.8%
CC/C(=C(\c1ccc(OCCN2CCOCC2)cc1)c1ccc(OC(=O)Cc2ccccc2)cc1)c1ccc(Cl)cc1 | 97.3%
COC12CC3(C)C(C4=CC(=O)OC4)CCC3(O)C3CCC4=CC(=O)CCC4(CO1)C32 (stereo unspecified) | 101%
N#CC(N)c1ccccc1 (stereo unspecified) | 96.4%
Oc1ccccc1C=NCCN=Cc1ccccc1O.[Fe] | 77%
CC[PH+](CC)CC.O=COC1OC([S-])C(OC=O)C(OC=O)C1OC=O.[Au+] (stereo unspecified) | -50.3% (active)
N#CC(C#N)=C(C#N)C#N | 102%
COc1ccc(C(C#N)C(C)=O)cc1 (stereo unspecified) | 105%
O=C1CN2CCC1CC2 | 100%
COc1ccc(/C=C(/C)[N+](=O)[O-])cc1OC | -69.8% (active) and -100% (active)
C=CC1CN2CCC1CC2C(O)c1ccnc2ccccc12 (stereo unspecified) | 110%

Same assay, conditions: 75 µM

SMILES | growth
O=C(O)CCCc1ccc(N(CCCl)CCCl)cc1 | 32.1%
